# From the supplement of paper PMC7366291
# Where a name gives a salt, the structure may show the parent alone. ± gives the standard deviation or the standard deviation of the averaged measurements.
# Assays:
# Conditions in all cases: 25 µM; exposure: 24-48 hpf
# [1] = test system: Danio rerio Tg(wt1b:EGFP) embryo, pronephros; assay: glomerular separation, fold change vs DMSO control; higher = glomeruli further apart (abnormal)
# Summary of the method: (§1)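 Distances and angles describing the pronephros were computed by a Fiji macro from 16 reference points set manually on maximum projections of dorsal images. These images came from dechorionated Tg(wt1b:EGFP) zebrafish embryos held in agarose-filled 96-well plates after exposure to 25 μM compound in 0.5% DMSO, in HEPES-buffered E3 with 0.003% PTU, from 24 to 48 hpf at 28.5°C. Any value more than 2 SD from the feature mean was excluded. Features are stated as fold change relative to the mean of same-day DMSO-treated embryos.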
# [2] = test system: Danio rerio Tg(wt1b:EGFP) embryo, pronephros; assay: glomerular width (mean of left and right), fold change vs DMSO control; higher = wider glomerulus
# Summary of the method: as §1
# [3] = test system: Danio rerio Tg(wt1b:EGFP) embryo, pronephros; assay: fraction of imaged embryos annotated as normal kidney; higher = less nephrotoxic; extreme values may be limits of the assay
# Summary of the method: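 Embryos of the Tg(wt1b:EGFP) zebrafish line were dechorionated and held in 12-well plates with 25 μM compound in 0.5% DMSO and 5 mM HEPES-buffered E3 containing 0.003% PTU, from 24 to 48 hpf at 28.5°C. Larvae were then anaesthetised with tricaine, set dorsal side up in agarose-filled 96-well plates, and their pronephroi imaged by widefield fluorescence at 470 nm over 10 z-slices. Each value is the fraction of embryos per treatment placed in the normal-kidney category after manual annotation of maximum projections.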
# [4] = test system: Danio rerio Tg(wt1b:EGFP) embryo, pronephros; assay: pronephric angle neck segment to proximal convoluted tubule (mean of left and right), fold change vs DMSO control; higher = larger pronephric angle
# Summary of the method: as §1
Compound,glomerular separation [1],glomerular width [2],fraction of imaged embryos annotated as normal kidney [3],pronephric angle neck segment [4]
Nc1nc(O)c2ncn(CCC(CO)CO)c2n1 [Penciclovir],0.817 ± 0.31,1.01 ± 0.019,0.917,0.964 ± 0.05
"OC(CCN1CCCCC1)(c1ccccc1)C1CCCCC1 (centres undefined) [Trihexyphenidyl-D,L Hydrochloride]",0.867 ± 0.41,0.97 ± 0.04,0.833,0.985 ± 0.056
CN(C)C(=N)NC(=N)N [Metformin hydrochloride],0.804 ± 0.19,0.93 ± 0.035,0.833,1.08 ± 0.042
CC1(C)S[C@@H]2[C@H](NC(=O)[C@H](C(=O)O)c3ccsc3)C(=O)N2[C@H]1C(=O)O [Ticarcillin sodium],0.953 ± 0.36,1.01 ± 0.048,0.8,1.006 ± 0.0094
Clc1ccccc1C(c1ccccc1)(c1ccccc1)n1ccnc1 [Clotrimazole],2.06 ± 1.1,0.861 ± 0.11,0.583,1.26 ± 0.1
C#C[C@]1(O)CC[C@H]2[C@@H]3CCC4=CCCC[C@@H]4[C@H]3CC[C@@]21C [Lynestrenol],0.801 ± 0.38,0.994 ± 0.054,0.917,1.02 ± 0.051
CN1CCN(C(c2ccccc2)c2ccccc2)CC1 [Cyclizine hydrochloride],0.835 ± 0.14,0.9853 ± 0.0046,0.833,0.952 ± 0.018
C[N+]1(C)CCC(=C(c2ccccc2)c2ccccc2)CC1 [Diphemanil methylsulfate],1.35 ± 0.53,0.992 ± 0.041,0.75,1.02 ± 0.033
CCC(=O)OCC(=O)[C@@]1(OC(=O)CC)[C@H](C)C[C@H]2[C@H]3[C@H]([C@@H](O)C[C@@]21C)[C@@]1(C)C=CC(=O)C=C1C[C@H]3Cl [Alclometasone dipropionate],1.33 ± 0.61,1.23 ± 0.026,0.333,1.0427 ± 2.1e-05
CC(C)(C)NC(=O)[C@H]1CC[C@H]2[C@@H]3CC[C@H]4NC(=O)C=C[C@]4(C)[C@H]3CC[C@]12C [Finasteride],0.797 ± 0.34,0.937 ± 0.018,0.917,1.04 ± 0.023
CC(=O)Oc1cc(C(F)(F)F)ccc1C(=O)O [Triflusal],1.26 ± 0.59,0.901 ± 0.012,0.917,1.02 ± 0.031
CC(=O)O[C@]1(C(C)=O)CC[C@H]2[C@@H]3C=C(C)C4=CC(=O)CC[C@]4(C)[C@H]3CC[C@@]21C [Megestrol acetate],1.27 ± 0.82,0.864 ± 0.029,0.917,0.9907 ± 0.0078
C[C@H](CCC(=O)O)[C@H]1CC[C@H]2[C@@H]3CC[C@@H]4C[C@H](O)CC[C@]4(C)[C@H]3CC[C@]12C [Lithocholic acid],1.26 ± 0.64,0.839 ± 0.085,0.364,0.929 ± 0.046
"C[C@](N)(Cc1ccc(O)c(O)c1)C(=O)O [Methyldopa (L,-)]",1.03 ± 0.18,1.02 ± 0.081,0.909,1.001 ± 0.0027
CC[C@H](C)C(=O)O[C@H]1C[C@@H](C)C=C2C=C[C@H](C)[C@H](CC[C@@H]3C[C@@H](O)CC(=O)O3)[C@H]21 [Lovastatin],5.64 ± 2.1,0.622 ± 0.012,0,1.54 ± 0.057
Brc1c(NC2=NCCN2)ccc2nccnc12 [Brimonidine L-Tartrate],0.614 ± 0.22,1.11 ± 0.043,1,0.993 ± 0.1
CC[C@H]1OC(=O)[C@H](C)[C@@H](O[C@H]2C[C@@](C)(OC)[C@@H](O)[C@H](C)O2)[C@H](C)[C@@H](O[C@@H]2O[C@H](C)C[C@H](N(C)C)[C@H]2O)[C@](C)(O)C[C@@H](C)[C@@H]2N[C@@H](COCCOC)O[C@H]([C@H]2C)[C@]1(C)O [Dirithromycin],1 ± 0.51,0.964 ± 0.041,1,0.981 ± 0.065
CC[N+](CC)(CC)CCOc1cccc(OCC[N+](CC)(CC)CC)c1OCC[N+](CC)(CC)CC [Gallamine triethiodide],1.13 ± 0.48,1.03 ± 0.04,0.833,0.998 ± 0.034
CSc1ccc2c(c1)N(CCC1CCCCN1C)c1ccccc1S2 (centres undefined) [Thioridazine hydrochloride],1.12 ± 0.33,1.03 ± 0.047,0.75,0.9994 ± 0.0046
CC(=O)OC[C@H]1O[C@@H]([S-])[C@H](OC(C)=O)[C@@H](OC(C)=O)[C@@H]1OC(C)=O.CCP(CC)CC.[Au+] [Auranofin],1.55 ± 0.79,0.789 ± 0.038,0.417,1.19 ± 0.024
CC(CN1c2ccccc2Sc2ccccc21)N(C)C (centres undefined) [Promethazine hydrochloride],0.666 ± 0.15,0.9984 ± 0.0084,0.833,0.994 ± 0.068
CC(C)NCC(O)COc1ccc(CCOCC2CC2)cc1 (centres undefined) [Betaxolol hydrochloride],1.15 ± 0.6,1 ± 0.065,1,0.987 ± 0.025
Cc1onc(-c2ccccc2)c1C(=O)N[C@@H]1C(=O)N2[C@@H]1SC(C)(C)[C@@H]2C(=O)O [Oxacillin sodium],0.779 ± 0.29,1 ± 0.087,0.833,0.9685 ± 0.0044
CN(C)[C@@H]1C(O)=C(C(N)=O)C(=O)[C@@]2(O)C(O)=C3C(=O)c4c(O)ccc(Cl)c4[C@@](C)(O)[C@H]3C[C@@H]12 [Chlortetracycline hydrochloride],1.18 ± 0.35,1.04 ± 0.012,0.583,0.9692 ± 0.0065
CC(=O)N(CC(O)CO)c1c(I)c(C(=O)NCC(O)CO)c(I)c(C(=O)NCC(O)CO)c1I (centres undefined) [Iohexol],1.06 ± 0.38,0.963 ± 0.072,0.75,0.962 ± 0.069
CN(CCOc1ccc(NS(C)(=O)=O)cc1)CCc1ccc(NS(C)(=O)=O)cc1 [Dofetilide],1.35 ± 0.35,0.982 ± 0.025,0.583,1.01 ± 0.07

Compound,glomerular separation [1],glomerular width [2],fraction of imaged embryos annotated as normal kidney [3],pronephric angle neck segment [4]
NCc1ccccc1CC(=O)N[C@@H]1C(=O)N2C(C(=O)O)=C(CSc3nnnn3CC(=O)O)CS[C@H]12 [Ceforanide],1.15 ± 0.8,0.949 ± 0.091,0.833,1.08 ± 0.038
N=C(N)N1CCc2ccccc2C1 [Debrisoquin sulfate],1.02 ± 0.24,0.9804 ± 0.0064,0.667,1.01 ± 0.01
CCOC1O[C@H]([C@@H](COCc2ccccc2)OCc2ccccc2)[C@H](OCc2ccccc2)[C@H]1O (some centres undefined) [Tribenoside],1.42 ± 0.96,0.865 ± 0.056,0.667,1.01 ± 0.018
COC(=O)Nc1nc2cc(C(=O)c3ccccc3)ccc2[nH]1 [Mebendazole],4.75 ± 1.7,0.552 ± 0.014,0,1.91 ± 0.057
COc1cccc(OC)c1C(=O)N[C@@H]1C(=O)N2[C@@H]1SC(C)(C)[C@@H]2C(=O)O [Methicillin sodium],1.21 ± 0.55,1.05 ± 0.057,0.5,1 ± 0.037
COc1cc(C)nc(-n2nc(C)cc2OC)n1 [Epirizole],1.39 ± 0.73,0.957 ± 0.021,0.75,1.03 ± 0.027
CNC1(C)C2CCC(C2)C1(C)C (centres undefined) [Mecamylamine hydrochloride],1.09 ± 0.32,0.973 ± 0.089,0.833,1.07 ± 0.074
CCN(CC)C(=O)N1CCN(C)CC1 [Diethylcarbamazine citrate],0.96 ± 0.28,0.958 ± 0.028,0.909,1.05 ± 0.02
CC(=O)Oc1cc(C(C)C)c(OCCN(C)C)cc1C [Moxisylyte hydrochoride],0.853 ± 0.24,1.03 ± 0.0053,0.917,0.977 ± 0.068
CCN1CCN(C(=O)N[C@@H](C(=O)N[C@@H]2C(=O)N3[C@@H]2SC(C)(C)[C@@H]3C(=O)O)c2ccccc2)C(=O)C1=O [Piperacillin sodium salt],1.07 ± 0.47,0.991 ± 0.063,0.667,1.01 ± 0.046
CCC[C@@H]1C[C@@H](C(=O)N[C@@H]([C@H]2O[C@H](SC)[C@H](O)[C@@H](O)[C@H]2O)[C@H](C)Cl)N(C)C1 [Clindamycin hydrochloride],0.862 ± 0.2,0.964 ± 0.053,0.917,0.995 ± 0.013
Nc1cc(N2CCCCC2)nc(N)[n+]1[O-] [Minoxidil],0.953 ± 0.24,1.05 ± 0.053,0.917,0.99 ± 0.065
CCOC(=O)/C=C(C)/C=C/C=C(C)/C=C/c1c(C)cc(OC)c(C)c1C [Etretinate],0.794 ± 0.27,0.831 ± 0.034,1,1.093 ± 0.01
CO[C@H]1/C=C/O[C@@]2(C)Oc3c(C)c(O)c4c(O)c(c5c(nc6cc(C)ccn65)c4c3C2=O)NC(=O)/C(C)=C\C=C\[C@H](C)[C@H](O)[C@@H](C)[C@@H](O)[C@@H](C)[C@H](OC(C)=O)[C@@H]1C [Rifaximin],0.666 ± 0.16,1.06 ± 0.019,0.833,0.984 ± 0.022
O=C1c2ccccc2C(=O)C1c1ccccc1 [Phenindione],1.02 ± 0.37,1.07 ± 0.052,0.75,0.919 ± 0.013
C[C@H]1[C@H](NC(=O)/C(=N\OC(C)(C)C(=O)O)c2csc(N)n2)C(=O)N1S(=O)(=O)O [Aztreonam],0.857 ± 0.2,1.143 ± 0.0015,0.917,0.9634 ± 0.0095
Cc1c(N)c(=O)n(-c2ccccc2)n1C [Ampyrone],0.975 ± 0.3,1.01 ± 0.031,0.917,0.97 ± 0.0034
Cc1c(NC(C)C)c(=O)n(-c2ccccc2)n1C [Isopyrin hydrochloride],1.1 ± 0.6,1.04 ± 0.016,0.917,0.974 ± 0.022
COc1ccc([C@@H]2Sc3ccccc3N(CCN(C)C)C(=O)[C@@H]2OC(C)=O)cc1 [Diltiazem hydrochloride],0.914 ± 0.32,1.24 ± 0.11,0.667,1.211 ± 0.0023
CCOc1ccc(NC(C)=O)cc1 [Phenacetin],1.14 ± 0.31,1.0834 ± 0.00038,0.667,0.946 ± 0.022
CN(C)[C@@H]1C(O)=C(C(N)=O)C(=O)[C@@]2(O)C(O)=C3C(=O)c4c(O)cccc4[C@@](C)(O)[C@H]3C[C@@H]12 [Tetracycline hydrochloride],1.33 ± 0.62,1.06 ± 0.042,0.778,0.9721 ± 0.0096
Cc1cc(C2CCCCC2)n(O)c(=O)c1 [Ciclopirox ethanolamine],6.61 ± 0.93,0.503 ± 0.058,0,1.68 ± 0.05
COc1ccc(C[C@@H]2c3cc(OC)c(OC)cc3CC[N@+]2(C)CCC(=O)OCCCCCOC(=O)CC[N@@+]2(C)CCc3cc(OC)c(OC)cc3[C@H]2Cc2ccc(OC)c(OC)c2)cc1OC [Cisatracurium besylate],0.571 ± 0.3,1.21 ± 0.0036,0.833,0.984 ± 0.035
CC=CC1=C(C(=O)O)N2C(=O)[C@@H](NC(=O)[C@H](N)c3ccc(O)cc3)[C@H]2SC1 [Cefprozil],0.967 ± 0.4,1.086 ± 0.0056,0.917,0.965 ± 0.061
CN/C(=N\CCSCc1nc[nH]c1C)NC#N [Cimetidine],1.02 ± 0.34,1.051 ± 0.0067,0.917,0.926 ± 0.062
